Laboratory results from PubChem BioAssay (NCATS).
Records with an inconclusive call do not appear. Unless noted, calls follow the shape of the dose curve; as a rule, active = well fitted curve in either direction with a large enough effect (not every such curve was filed as active); inconclusive = small, poorly fitted or top-dose-only effect, or another doubt; inactive = flat fitted curve, though single readings scatter.

Tests used:
[1] = AP1 Signaling Pathway (AID 357); details: ME-180 AP-1-bla reporter, EGF-induced, beta-lactamase ratio, 5 h; at 17.2 µM (top of the series) unless noted; also: % is scaled to controls: 0 for no effect and ±100 for the full control effect
In short: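 ME-180 cells with beta-lactamase reporter under AP-1 response element, stimulated with EC50 EGF; compounds tested in titration series, 5 h at 37 °C. CCF4 substrate added 2.5 h at room temperature; 460/530 nm emission ratio gave %activity and AC50.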

[2] = NFAT Signaling Pathway (AID 444); details: Jurkat NFAT-bla M1, carbachol, beta-lactamase ratio, 5 h; at 17.2 µM (top of the series) unless noted;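 also: carbachol stimulus at about its EC50 of 1 µM final; % is scaled to controls: 0 for no effect and ±100 for the full control effect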
In short: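 Jurkat cells carrying an NFAT-driven β-lactamase reporter and co-transfected muscarinic M1 receptor were treated with compound plus carbachol (1 uM final, an EC50 level) for 5 h at 37 °C. CCF4 loading followed for 1 h at RT; 460/530 nm ratio gave %activity.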

[3] = Stat Signaling Pathway (AID 446); details: ME-180 (cervical carcinoma) SIE beta-lactamase reporter, IL-6 stimulated, 5 h; at 17.2 µM (top of the series) unless noted;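 also: ME-180 cervical cancer cells given 40 pM IL-6 alongside compound; SIE-controlled beta-lactamase reporter measured as 460/530 nm FRET emission ratio; % is scaled to controls: 0 for no effect and ±100 for the full control effect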
In short: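 IL-6/STAT signaling read in ME-180 cells via an SIE beta-lactamase reporter. Stimulus was 40 pM IL-6 (its AC50) for 5 hrs, so both activation and inhibition register.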

[4] = target: Glucocorticoid receptor (Homo sapiens) (UniProt P04150); assay: GR-GFP Redistribution (AID 450;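 active = compounds whose dose series gives a full or clear partial fitted curve of increased nuclear translocation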; also: potency is read from the fitted curve at half-maximal effect)
Sequence of Glucocorticoid receptor (Homo sapiens) (P04150 whole entry, looked up): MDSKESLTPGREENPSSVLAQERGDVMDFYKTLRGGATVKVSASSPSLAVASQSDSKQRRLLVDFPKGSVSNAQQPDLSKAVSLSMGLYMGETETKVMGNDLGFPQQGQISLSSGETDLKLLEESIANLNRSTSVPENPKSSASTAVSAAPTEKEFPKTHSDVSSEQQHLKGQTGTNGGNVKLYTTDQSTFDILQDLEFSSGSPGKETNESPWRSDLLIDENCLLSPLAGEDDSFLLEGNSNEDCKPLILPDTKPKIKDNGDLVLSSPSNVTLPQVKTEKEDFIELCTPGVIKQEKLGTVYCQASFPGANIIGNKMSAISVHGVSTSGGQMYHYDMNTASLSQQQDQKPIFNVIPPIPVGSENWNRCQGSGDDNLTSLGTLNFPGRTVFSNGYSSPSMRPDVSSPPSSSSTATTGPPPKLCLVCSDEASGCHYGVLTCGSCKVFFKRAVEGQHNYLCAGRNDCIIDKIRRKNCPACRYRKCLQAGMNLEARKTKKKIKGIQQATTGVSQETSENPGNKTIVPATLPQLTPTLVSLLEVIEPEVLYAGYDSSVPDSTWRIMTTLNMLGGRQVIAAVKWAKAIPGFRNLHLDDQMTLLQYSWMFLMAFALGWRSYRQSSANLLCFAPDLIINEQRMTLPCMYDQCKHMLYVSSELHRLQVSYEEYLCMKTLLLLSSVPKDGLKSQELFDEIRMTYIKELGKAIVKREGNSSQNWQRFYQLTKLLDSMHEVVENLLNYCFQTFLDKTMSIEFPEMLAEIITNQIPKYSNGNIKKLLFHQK

CCCCCCC(=O)N1CCN(c2cc3c(cc2F)c(=O)c(C(=O)O)cn3CC)CC1
inactive: activity change, negative = inhibition [1] -1.28% | activity change, negative = inhibition [2] 7.84% | activity, negative = inhibition [3] 0.48% | Potency [4] > 20.6 µM

CCN(CC)CCCN1C(=O)C(=O)/C(=C(/O)c2ccc3c(c2)CC(C)O3)C1c1cccnc1 (centres undefined)
inactive: activity change, negative = inhibition [1] 4.22% | activity change, negative = inhibition [2] 11.9% | activity, negative = inhibition [3] 9.37% | Potency [4] > 20.6 µM

CCCC1CC(=O)OC1(C)C(=O)CSc1n[nH]c(-c2ccccc2)n1 (centres undefined)
inactive: activity change, negative = inhibition [1] -6.44% | activity change, negative = inhibition [2] 8.59% | activity, negative = inhibition [3] -7.88% | Potency [4] > 20.6 µM

CCCCC(=O)NC(Nc1ccc(C)cn1)(C(=O)OCC)C(F)(F)F (centres undefined)
inactive: activity change, negative = inhibition [1] 6.8% | activity change, negative = inhibition [2] -3.17% | activity, negative = inhibition [3] -20.4% | Potency [4] > 20.6 µM

O=S1(=O)C[C@@H](N2CCOCC2)[C@H](N2CCOCC2)C1
inactive: activity change, negative = inhibition [1] -10.3% | activity change, negative = inhibition [2] 6.36% | activity, negative = inhibition [3] -4.63% | Potency [4] > 20.6 µM

COc1cc(C2C(C#N)=C(N)Oc3cc(C)n(Cc4ccccn4)c(=O)c32)cc2c1OCO2 (centres undefined)
inactive: activity change, negative = inhibition [1] -7.44% | activity change, negative = inhibition [2] -12.8% | activity, negative = inhibition [3] -4.06% | Potency [4] > 20.6 µM

Cc1c(NC(=O)c2ccc(=O)oc2)c(=O)n(-c2ccccc2)n1C
inactive: activity change, negative = inhibition [1] 10.3% | activity change, negative = inhibition [2] -22.5% | activity, negative = inhibition [3] 2.43% | Potency [4] > 20.6 µM

CCOC(=O)c1c(C)n(C)c2ccc(OC)c(NC(=O)CN3CCN(Cc4ccccc4)CC3)c12
inactive: activity change, negative = inhibition [1] -11% | activity change, negative = inhibition [2] -8.48% | activity, negative = inhibition [3] -7.51% | Potency [4] > 20.6 µM

Nc1nc2n(n1)C(c1ccc(F)cc1)CC(c1ccc(F)cc1)N2 (centres undefined)
inactive: activity change, negative = inhibition [1] -1.23% | activity change, negative = inhibition [2] 10.7% | activity, negative = inhibition [3] 5.35% | Potency [4] > 20.6 µM

CCOC(=O)C(Oc1ccc(=O)[nH]n1)C(C)=O (centres undefined)
inactive: activity change, negative = inhibition [1] 3.6% | activity change, negative = inhibition [2] 5.95% | activity, negative = inhibition [3] 2.15% | Potency [4] > 20.6 µM

Cc1cc(C)n(Cc2cc(C)c(Cn3nc(C)cc3C)cc2C)n1
inactive: activity change, negative = inhibition [1] 14.4% | activity change, negative = inhibition [2] -3.13% | activity, negative = inhibition [3] -5.55% | Potency [4] > 20.6 µM

CNC(=O)C1CC(=O)N(Cc2ccccc2)C(=Nc2ccc(OC)cc2)S1 (centres undefined)
inactive: activity change, negative = inhibition [1] -3.9% | activity change, negative = inhibition [2] 4.86% | activity, negative = inhibition [3] -6.63% | Potency [4] > 20.6 µM

CCC1=C(C(=O)OC)C(c2cc(OC)ccc2OC)C(C#N)=C(N)O1 (centres undefined)
inactive: activity change, negative = inhibition [1] -1.51% | activity change, negative = inhibition [2] -14.5% | activity, negative = inhibition [3] 4.21% | Potency [4] > 20.6 µM

CC1CCc2cc(F)cc3c(O)c(C(=O)NCC4CCCO4)c(=O)n1c23 (centres undefined)
inactive: activity change, negative = inhibition [1] -6.28% | activity change, negative = inhibition [2] -19.9% | activity, negative = inhibition [3] 1.8% | Potency [4] > 20.6 µM

COc1ccccc1-c1nnc2sc(COc3ccccc3)nn12
inactive: activity change, negative = inhibition [1] -9.17% | activity change, negative = inhibition [2] 13.4% | activity, negative = inhibition [3] -10.5% | Potency [4] > 20.6 µM

O=C1CCc2nc3ccccc3c(=O)n2N1
inactive: activity change, negative = inhibition [1] -6.16% | activity change, negative = inhibition [2] 22.2% | activity, negative = inhibition [3] -4.8% | Potency [4] > 20.6 µM

CCOc1c(C)cc2[nH]c(CCC(=O)O)nc2c1C
inactive: activity change, negative = inhibition [1] 7.73% | activity change, negative = inhibition [2] -1.66% | activity, negative = inhibition [3] 7.03% | Potency [4] > 20.6 µM

Cc1cc2nncn2c(Cc2ccccc2)n1
inactive: activity change, negative = inhibition [1] -3.42% | activity change, negative = inhibition [2] -3.53% | activity, negative = inhibition [3] -8.81% | Potency [4] > 20.6 µM

COc1ccccc1NC(=O)c1c(C)cc(=O)oc1C
inactive: activity change, negative = inhibition [1] 13% | activity change, negative = inhibition [2] 12.5% | activity, negative = inhibition [3] 0.453% | Potency [4] > 20.6 µM

Cc1ccc(-n2[nH]c(C)c(C=Nc3cc(C)ccn3)c2=O)cc1
inactive: activity change, negative = inhibition [1] 2.52% | activity change, negative = inhibition [2] -2.28% | activity, negative = inhibition [3] 4.82% | Potency [4] > 20.6 µM

CC1(C)Cc2c(c(-c3ccccc3)nc(N3CCCC3)c2C(N)=O)CO1
inactive: activity change, negative = inhibition [1] 0.989% | activity change, negative = inhibition [2] -18.8% | activity, negative = inhibition [3] 0.41% | Potency [4] > 20.6 µM

C=CCNc1nc(NCc2ccccc2)c(C#N)c2c1CN(C)CC2
inactive: activity change, negative = inhibition [1] 23.1% | activity change, negative = inhibition [2] 5.41% | activity, negative = inhibition [3] 25.2% | Potency [4] > 20.6 µM

Cc1cc2c(c(=O)o1)C(CC(C)C)C(C#N)=C(N)O2 (centres undefined)
inactive: activity change, negative = inhibition [1] 14.1% | activity change, negative = inhibition [2] 4.64% | activity, negative = inhibition [3] 1.38% | Potency [4] > 20.6 µM

CCOC(=O)C1=C(C)OC(N)=C(C#N)C1c1cc2ccccc2nc1N1CCCCC1 (centres undefined)
inactive: activity change, negative = inhibition [1] -11.2% | activity change, negative = inhibition [2] -20.1% | activity, negative = inhibition [3] 13.8% | Potency [4] > 20.6 µM

S=c1nc(-c2ccccc2)[nH]n1-c1ccccc1
inactive: activity change, negative = inhibition [1] 21.6% | activity change, negative = inhibition [2] 5.29% | activity, negative = inhibition [3] -1.15% | Potency [4] > 20.6 µM

COCCN(Cc1ccccc1)P(=O)(O)c1ccccc1OCC(=O)O
inactive: activity change, negative = inhibition [1] -2.92% | activity change, negative = inhibition [2] -4.16% | activity, negative = inhibition [3] 2.47% | Potency [4] > 20.6 µM
